From PubChem BioAssay (NCI)
Values joined by “and” are separate entries in the source; they are usually repeats but may differ in a detail not shown here. Equal entries are not always repeated. Compounds without any hit were thinned out: in the full panel of roughly 83,000, 20% have a hit.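 A percent growth of 40 corresponds to 60% growth inhibition; 0 means no net growth; -100 means all cells died. Active threshold: below 10.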 Values without a mark were called inactive. Active and inactive are the calls of the source.

What follows are molecules tested on MDA-MB-468 breast (assay: NCI-60 one-dose screen, 48 h (100 = growth as untreated, 0 = no growth, -100 = all killed)). Conditions: 10 µM unless noted.

Row | SMILES | growth
1 | O=C1C2CCC1C(N1CCCC1)CC2 (centres undefined) | 105%
2 | C=NCC#N | 105% and 108%
3 | CC1(C)N(Nc2ccccc2)C(=O)C2CCCN21 (centres undefined) | 79.2%
4 | O=C1c2ccccc2C(=O)C(Cl)C1Cl (centres undefined) | -89.9% (active)
